# Most compounds without a hit are left out; they make up all but 0.93% or so of the library.
# 697 NFkB inh – inhibitors of PMA/ionomycin-induced NF-kB reporter, 697 cells, primary screen, B-cell NF-kB inhibitor project, cell-based, luminescence, uHTS; 697 B-cell NF-kB luciferase reporter, 16 h; inhibition, % at 4 µM; actives 0.33% (n = 330,000); AID 435022, 2010; in the data active means inhibition above about 35%
# Jurkat NFkB inh – inhibitors of induced NF-kB luciferase reporter, primary screen, TCR NF-kB activation inhibitor project, cell-based, luminescence, uHTS; inhibition, % at 4 µM; Jurkat, PMA/ionomycin-induced NF-kB luciferase reporter; actives 0.53% (n = 330,000); AID 435003, 2010; in the data active means inhibition above about 50%
# HIF act – HIF pathway transcriptional activators, primary screen, cell-based, U2OS HRE-luciferase, luminescence. U2OS HRE-luciferase reporter; normalized: DMSO 0%, desferrioxamine 100%. activation, % at 7.5 µM (by protocol). actives 0.32% (n = 300,000). AID 1910, 2009;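 active means mean activation of at least 10% of the iron chelator positive control signal, with at least half of replicates also reaching 10%; inconclusive means mean and replicate majority disagree about reaching 10%; inactive means mean and most replicates under 10%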
# F508del corr – F508del CFTR correction, initial screen, CFBE line, single point; CFBE cells, YFP halide quenching; stimulated with forskolin plus potentiator P3; % fluorescence drop versus neutral controls; activity (quench increase), % at 7.58 µM; actives 0.36% (n = 350,000);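 active means mean added fluorescence quench of at least 8% versus neutral control, with both replicates also reaching 8%; inconclusive means only one of the mean or replicate conditions met; inactive means mean below 8% and not both replicates reaching 8%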;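 further: cells transiently co-express mutant CFTR-F508del with the halide-sensitive YFP; corrector assay measuring rescue of mutant channel to the surface after 24 h compound exposure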
# Jurkat NFkB conf – PMA/ionomycin-induced NF-kB reporter inhibitors, Jurkat retest, confirmation, T-cell NF-kB inhibitor project, cell-based, luminescence, single concentration. shares compounds with Jurkat NFkB inh. AID 435020, 2010. inhibition, % at 4 µM. Jurkat NF-kB luciferase, 16 h. actives 27% (n = 2,700);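 active means inhibition reaching about 45% at 4 µM in either replicate, limit read from the data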;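 further: plate controls were PMA/ionomycin stimulated DMSO wells for no effect and unstimulated DMSO wells for full effect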
# 697 NFkB conf – PMA/ionomycin-induced NF-kB reporter inhibitors, 697 retest, confirmation, B-cell NF-kB inhibitor project, cell-based, luminescence, single concentration. inhibition, % at 4 µM. actives 35% (n = 2,000). shares compounds with 697 NFkB inh. AID 449746, 2010. 697 B-cell NF-kB luciferase, 16 h; in the data active means inhibition mostly above about 28%, no sharp cut-off; inactive means mostly below about 22%
# Starred values were filed as active, the others as inactive; ? = inconclusive; / = no result given.
SMILES,697 NFkB inh,Jurkat NFkB inh,HIF act,F508del corr,Jurkat NFkB conf,697 NFkB conf
CC1=Nc2ccccc2/C1=C/c1c(O)n(C)c(=O)[nH]c1=O,-33,-5,-24,-1,/,/
C=CCOC(=O)COc1cc(C)cc2oc(=O)c3c(c12)CCC3,40*,13,0,/,/,32*
CCOc1ccc(-n2c(-c3ccoc3)nc3ccccc3c2=O)cc1,-14,-4,0,/,/,/
C[n+]1c(-c2ccccc2)c2cc(N)ccc2c2ccc(N)cc21,58*,67*,1,4,62*,54*
CC(C)(O)/C=C/C(=O)[C@](C)(O)C1[C@H](O)C[C@@]2(C)C3CC=C4C(C[C@H](O)[C@@H](O)C4(C)C)[C@]3(C)C(=O)C[C@]12C (stereo partly drawn),41*,62*,/,/,15,50*
COC1=CC(=O)[C@]2(C=C1OC)OC[C@@H]1Oc3c(ccc4c3C=CC(C)(C)O4)C(=O)[C@@H]12,78*,52*,/,5,74*,87*
CC=Cc1ccc2n(c1=O)C[C@H]1[C@H](CO)[C@@H](C(=O)O)[C@@H]2N1S(=O)(=O)c1ccccc1C (mixture of isomers),/,/,/,0,/,/
C=C1C(O)[C@@H]2O[C@]3(CC[C@H](/C=C/C(C)[C@@H]4CC(C)=CC5(O[C@H](C[C@@](C)(O)C(=O)O)CCC5O)O4)O3)CC[C@H]2O[C@@H]1C(O)CC(C)[C@H]1OC2(CCCCO2)CCC1C (stereo partly drawn),100*,101*,/,/,99*,79*
COc1ccc(C[C@H]2NC[C@H](O)[C@H]2OC(C)=O)cc1,100*,100*,-4,-11,99*,94*
COc1ccc(CN2C(=O)NC(=O)/C(=C/c3ccc(OC)c(OC)c3OC)C2=O)cc1,-15,-5,1,1,/,/
Cc1ccc(-c2cc(-c3ccc(C)cc3)[n+](-c3ccccc3)c(-c3ccc(C)cc3)c2)cc1,-45,97*,-1,/,86*,/
Nc1ccccc1C(=O)OCCOc1ccccc1,-266,-155,/,/,-143,-279
O=C(Cc1ccccn1)N1CCCCN2[C@@H](CO)[C@@H](c3ccc(-c4ccccc4)cc3)[C@@H]2C1,/,/,/,0,/,/
Cc1ccc(-c2cc(-c3ccccc3)cc(-c3ccccc3)[n+]2-c2ccccc2)cc1,-12,54*,-1,3,31,/
O=C1/C(=C/c2ccccc2)C[C@@]2(O)[C@H]3Cc4ccc(O)c5c4[C@@]2(CCN3CC2CC2)C1O5 (stereo partly drawn),55*,85*,/,/,47,50*
O=[N+]([O-])c1ccc(N2CCOCC2)c2cccnc12,13,8,0,8,/,/
CCCNC(=O)[C@H]1[C@H](CO)[C@H]2Cn3c(cccc3=O)[C@H]2N1CC,/,/,/,0,/,/
N#Cc1cccc(-c2ccc([C@@H]3[C@H]4CN(C(=O)Cc5ccncc5)CCCCN4[C@H]3CO)cc2)c1,/,/,/,0,/,/
COc1ccc(OC)c(-n2c(O)c(C=Nc3c(C)n(C)n(-c4ccccc4)c3=O)c(=O)[nH]c2=O)c1,-6,-1,0,1,/,/
C/C=C(\C)C(=O)OC1C(C)=C2C(C1OC(=O)CCCCC)C(C)(OC(C)=O)CC(OC(=O)CCC)C1(O)C2OC(=O)C1(C)O (stereo not drawn),-262,12,3,/,/,-296
CN(C)c1ccc(C=C(C#N)C#N)cc1,-25,-8,0,/,/,/
COC(=O)[C@H]1[C@H](CO)[C@H]2Cn3c(ccc(C4=CCCCC4)c3=O)[C@@H]1N2Cc1ccccc1OC,/,/,/,2,/,/
Cc1ccc(OC(=O)N(C)C[C@@H]2OCc3ccccc3-c3c(n(C)c4ccccc34)C(=O)N([C@H](C)CO)C[C@@H]2C)cc1,/,/,/,0,/,/
C=CC[C@@H](CC/C=C/C=C/CC/C=C\[C@@H]1CSC([C@@H]2C[C@@H]2C)=N1)OC,-325,74*,/,/,52*,-144
Cn1ncnc2c(=O)n(C)c(=O)nc1-2,14,55*,-4,/,99*,/
SMILES,697 NFkB inh,Jurkat NFkB inh,HIF act,F508del corr,Jurkat NFkB conf,697 NFkB conf
Cc1ccccc1-n1c(O)c(/C=C2/C(c3ccccc3)=Nc3ccccc32)c(=O)[nH]c1=O,-93,53*,0,/,35,/
CC(C)(C)n1cc(C(=O)c2ccc3ccccc3c2O)cn1,-305,-180,0,4,-46,-295
O=C(c1cc2cc(Br)ccc2[nH]1)N1CCC2(CC1)OCCO2,-12,-24,1,5,/,/
O=c1[nH]c(=O)n(C2CCCCC2)c(O)c1/C=N/N1CCCCC1c1cccnc1 (stereo not drawn),1,-1,0,0,/,/
CC1=CC(=C2C(=O)NC(=S)NC2=O)C=C(C(F)(F)F)N1CCc1ccccc1,-54,50*,0,/,14,/
CC1=CC(=C2C(=O)NC(=S)NC2=O)C=C(C(F)(F)F)N1Cc1ccccc1,4,70*,-1,8,8,/
COc1cc2c(c(OC)c1OC)-c1ccc(O)cc1[C@@H](NC(C)=O)CC2,-487,77*,2,3,64*,-201
COC(=O)[C@@H]1[C@@H](CO)[C@@H]2Cn3c(ccc(C4=CCCCC4)c3=O)[C@H]1N2CC1CCCCC1,/,/,/,1,/,/
CCCNC(=O)N1[C@@H]2c3ccc(-c4cccc(C(=O)N(C)C)c4)c(=O)n3C[C@H]1[C@H](CO)[C@H]2C(=O)O,/,/,/,0,/,/
CCCN1[C@@H]2Cn3c(ccc(-c4ccc(F)cc4)c3=O)[C@H]1[C@@H](C(=O)OC)[C@@H]2CO,/,/,/,2,/,/
CCOc1ccc(-c2c(C)n(-c3ccc(OCC)cc3)c3[n+]2CCCCC3)cc1,48*,100*,2,?,79*,60*
O=C(O)[C@@H]1[C@@H](CO)[C@@H]2Cn3c(ccc(-c4ccncc4)c3=O)[C@H]1N2C(=O)C1CCC1,/,/,/,0,/,/
CC[C@H]1C=C(C(=O)N[C@@]2(C(=O)O)C[C@H]2CC)[C@H]2CCC(=O)[C@H]2C1,/,/,/,-1,/,/
CC(C)(C)c1cc(C=C(C#N)C#N)cc(C(C)(C)C)c1O,-290,55*,/,-1,73*,-106
